Consider 25 molecules from PubChem BioAssay (NCATS).

SMILES strings stand for the structures. Inconclusive results are not listed. Where a structure was tested more than once in an assay, its records may differ in their call. The source made the active and inactive calls. Unless noted, calls follow the shape of the dose curve; as a rule, active = well fitted curve in the direction sought with a large enough effect; inconclusive = small, poorly fitted or top-dose-only effect, or another doubt; inactive = no such curve, though single readings can be large; an effect the other way counts as inactive or inconclusive.

A short description of test [1]: qHTS for Inhibitors of Plasmodium falciparum (DD2) proliferation (AID 504314). Also: potency is read from the fitted curve at half-maximal effect. The gist of the method:
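Erythrocytes infected with P. falciparum Dd2 (0.3% parasitemia, 2.5% hematocrit) exposed to compound 72 h at 37C, 5% CO2. Parasite DNA quantified by SYBR Green fluorescence after saponin/Triton lysis overnight; normalized to 0.29 uM artemisinin and DMSO.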

Test [2] is described as follows: qHTS for Inhibitors of Plasmodium falciparum (GB4) proliferation (AID 504315). Also: nearly all actives have a fitted effect of over 50% in size. Also: potency is read from the fitted curve at half-maximal effect. In short, it runs like this:
(§1)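 Erythrocytes infected with P. falciparum line (0.3% parasitemia, 2.5% hematocrit final) incubated with compounds 72 h at 37 °C, 5% CO2; SYBR Green lysis buffer added, fluorescence read next day. Normalized to 0.29 uM artemisinin and DMSO.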

A short description of test [3]: qHTS for Inhibitors of Plasmodium falciparum (7G8) proliferation (AID 504316). Also: nearly all actives have a fitted effect of over 65% in size. Also: potency is read from the fitted curve at half-maximal effect. The gist of the method: as §1
Test [4] can be described thus: qHTS for Inhibitors of Plasmodium falciparum (HB3) proliferation (AID 504318). Also: nearly all actives have a fitted effect of over 60% in size. Also: potency is read from the fitted curve at half-maximal effect. The gist of the method:
as §1

Test [5] is described as follows: qHTS for Inhibitors of Plasmodium falciparum (CP250) proliferation (AID 504320). The gist of the method:
as §1

Test [6] concerns the target Atrial natriuretic peptide receptor 1 (Homo sapiens) (UniProt P16066). The test is described as follows: Natriuretic polypeptide receptor (hNpr1) antagonism - Pilot CMLD screen (AID 1347052; calls by dose curve;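 also: HEK293 cells with hNpr1 stimulated by hNppA peptide at 0.1 nM; cGMP level read as GloSensor luciferase luminescence after agonist stimulation; series mostly up to about 9.2 µM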).

Chain of Atrial natriuretic peptide receptor 1 (Homo sapiens) (P16066 whole entry, looked up): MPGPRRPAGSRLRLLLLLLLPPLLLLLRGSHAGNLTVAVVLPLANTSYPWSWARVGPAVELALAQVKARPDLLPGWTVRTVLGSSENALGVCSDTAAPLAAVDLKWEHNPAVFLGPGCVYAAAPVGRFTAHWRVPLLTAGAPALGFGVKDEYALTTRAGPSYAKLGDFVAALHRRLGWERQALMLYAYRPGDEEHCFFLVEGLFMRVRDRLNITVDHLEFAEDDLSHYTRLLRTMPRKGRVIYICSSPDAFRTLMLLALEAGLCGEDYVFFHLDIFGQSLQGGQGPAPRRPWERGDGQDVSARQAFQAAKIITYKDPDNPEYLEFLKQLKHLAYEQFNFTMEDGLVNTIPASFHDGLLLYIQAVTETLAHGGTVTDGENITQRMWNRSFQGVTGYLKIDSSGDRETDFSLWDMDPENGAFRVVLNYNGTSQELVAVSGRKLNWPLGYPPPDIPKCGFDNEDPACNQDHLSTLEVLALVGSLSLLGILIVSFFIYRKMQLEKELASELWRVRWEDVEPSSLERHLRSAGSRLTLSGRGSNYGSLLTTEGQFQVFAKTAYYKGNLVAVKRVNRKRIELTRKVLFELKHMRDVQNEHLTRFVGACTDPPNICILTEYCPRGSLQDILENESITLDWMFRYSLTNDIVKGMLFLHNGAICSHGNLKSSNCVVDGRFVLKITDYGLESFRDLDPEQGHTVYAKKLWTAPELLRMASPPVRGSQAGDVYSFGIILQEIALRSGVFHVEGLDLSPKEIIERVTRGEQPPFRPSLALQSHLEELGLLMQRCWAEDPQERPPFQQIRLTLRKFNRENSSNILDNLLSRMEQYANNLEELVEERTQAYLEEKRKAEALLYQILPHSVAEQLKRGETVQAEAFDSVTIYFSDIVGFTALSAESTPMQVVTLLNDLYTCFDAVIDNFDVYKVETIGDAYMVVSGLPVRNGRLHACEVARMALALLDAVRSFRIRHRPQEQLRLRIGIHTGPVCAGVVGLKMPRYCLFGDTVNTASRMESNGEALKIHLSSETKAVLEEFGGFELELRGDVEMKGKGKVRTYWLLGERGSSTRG

For `COc1cccc(CO[C@H]2C=C[C@@H](c3ccccc3)O[C@H]2CN=[N+]=[N-])c1`, the Potency result in test [1], in test [2], in test [3], in test [4], in test [5] and in test [6] was “inactive” each time.
Consider `COC(=O)N[C@H](CC(C)=O)c1cccc(C(F)(F)F)c1`, for which the Potency result in test [1], in test [2], in test [3], in test [4], in test [5] and in test [6] was “inactive” in each case.
Turning to `COC1=C[C@H](C(=O)NCc2ccc(Br)cc2)C(C)C(c2ccccc2)CC1=O` (stereo not given in full), the Potency entry in test [1], in test [2], in test [3], in test [4], in test [5] and in test [6] was “inactive” each time.
Turning to `C[C@@H]1CC[C@H]2C(=O)N3[C@@H](CC[C@@H](C)[C@@H]3c3ccc(-c4ccco4)cc3)C(=O)N2[C@@H]1c1ccc(-c2ccco2)cc1`, the Potency entry in test [1], in test [2], in test [3], in test [4], in test [5] and in test [6] was “inactive” in each case.
As to `COC(=O)NCC=Cc1nc(CCCO)co1`, the Potency result in test [1], in test [2], in test [3], in test [4], in test [5] and in test [6] was “inactive” each time.
With `COc1ccc(-c2nc(-c3ccccc3)oc2Nc2ccccc2C)cc1`, the Potency entry in test [1], in test [2], in test [3], in test [4], in test [5] and in test [6] was “inactive” each time.
Regarding `COC(=O)N[C@@H](c1cccc(F)c1)C(C(C)=O)C(=O)OC` (stereo not given in full), the Potency result in test [1], in test [2], in test [3], in test [4], in test [5] and in test [6] was “inactive” each time.
For `COCCN1C(=NCCc2cccnc2)NC(c2ccccc2)C(C(=O)OC)=C1C` (stereo not given), the Potency result in test [1], in test [2], in test [3], in test [4], in test [5] and in test [6] was “inactive” in each case.
Regarding `C=CCOC(=O)N[C@@H](c1cccc(OC)c1)[C@@H](C)C=CCC(=O)O`, the Potency entry in test [1], in test [2], in test [3], in test [4], in test [5] and in test [6] was “inactive” in each case.
In the case of `COc1ccc(-c2nc(-c3ccccc3)c(NC(C)(C)C)o2)cc1`, the Potency in test [1] is 1.69 µM (active) and inactive; in test [2], 1.69 µM (active) and inactive; in test [3], 1.51 µM (active) and inactive; in test [4] it was 2.13 µM (active) and inactive. Also, the Potency entry in test [5] and in test [6] was “inactive” throughout.
As for `COC(=O)c1ccc(CN2C(=O)[C@]3(OCCC=C[C@@H]3C)c3c(Br)cccc32)cc1`, the Potency result in test [1], in test [2], in test [3], in test [4], in test [5] and in test [6] was “inactive” throughout.
Turning to `COc1ccc(-c2nc(-c3ccccc3)oc2NC2CCCCC2)cc1`, the Potency entry in test [1], in test [2], in test [3], in test [4], in test [5] and in test [6] was “inactive” each time.
With `COC1=CC2C(=O)C(C1=O)C1c3ccccc3CC21` (stereo not given), the Potency result in test [1], in test [2], in test [3], in test [4], in test [5] and in test [6] was “inactive” throughout.
Take `COCCN1C=C2C(=O)C(C)(OC(=O)C3CCCC3)C(=O)C=C2C=C1c1ccsc1` (stereo not given): the Potency result in test [1], in test [2], in test [3], in test [4], in test [5] and in test [6] was “inactive” throughout.
Regarding `C[C@@H]1C=CCCO[C@]12C(=O)N(Cc1ccc(F)cc1)c1cccc(Br)c12`, the Potency entry in test [1], in test [2], in test [3], in test [4], in test [5] and in test [6] was “inactive” each time.
As for `C=CCN1C=C2C(=O)C(C)(OC(=O)c3ccc(OC)cc3)C(=O)C(c3ccco3)=C2C=C1CCCC` (stereo not given), the Potency entry in test [1], in test [2], in test [3], in test [4], in test [5] and in test [6] was “inactive” throughout.
With `C=CCOC(=O)C(C(C)=O)[C@@H](NC(=O)OC)c1ccco1` (stereo not given in full), the Potency entry in test [1], in test [2], in test [3], in test [4], in test [5] and in test [6] was “inactive” each time.
Turning to `C[C@H]1C(C(=O)N2CCCC2)=Cc2[nH]c(=O)[nH]c2C=C1c1ccccc1`, the Potency result in test [1], in test [2], in test [3], in test [4], in test [5] and in test [6] was “inactive” throughout.
`COC(=O)[C@@H](O)CC[C@@H](C)Cc1c(OC)c(OC)c(C)c(OC)c1OC`: the Potency result in test [1], in test [2], in test [3], in test [4], in test [5] and in test [6] was “inactive” throughout.
As for `COC(=O)C1=C(C(=O)OC)[C@@H]2N(C)c3ccccc3[C@@]23C[C@@H](C(=O)OC)N(C(=O)c2ccco2)C3=N1`, the Potency result in test [1], in test [2], in test [3], in test [4], in test [5] and in test [6] was “inactive” in each case.
Take `CCOC(=O)CN1C(=O)N[C@@H](c2ccccc2)[C@H](C(C)=O)[C@H]1C`: the Potency result in test [1], in test [2], in test [3], in test [4], in test [5] and in test [6] was “inactive” in each case.
With `CO[C@H](c1ccccc1Br)[C@H](C)C=CCCO`, the Potency entry in test [1], in test [2], in test [3], in test [4], in test [5] and in test [6] was “inactive” each time.
Turning to `C=CC[C@@H]1C=C[C@@H](ON=C2[C@H]3CCn4c(=O)n(-c5ccccc5)c(=O)n4[C@@H]3[C@H](O)[C@@H]3O[C@H]23)[C@@H](CO)O1`, the Potency entry in test [1], in test [2], in test [3], in test [4], in test [5] and in test [6] was “inactive” each time.
In the case of `C[C@@H]1CC[C@H]2C(=O)N(Cc3cccc([N+](=O)[O-])c3)C[C@@H](O)CN2[C@@H]1c1cccc(Br)c1`, the Potency entry in test [1], in test [2], in test [3], in test [4], in test [5] and in test [6] was “inactive” throughout.
Take `C=CC[C@@H]1C=C[C@@H](OC(=O)OCC)[C@@H](COC(=O)OCC)O1`: the Potency result in test [1], in test [2], in test [3], in test [4], in test [5] and in test [6] was “inactive” each time.
